From PubChem BioAssay (NCI)
About 83,000 compounds went through this panel and 20% of them were active in at least one assay; those are over-represented in the sample as a whole.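 Interpretation: 100, growth as untreated; towards 0, rising growth inhibition; 0, no net growth; 0 to -100, cell death. Compounds scoring below 10 were considered active.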 Calls of active or inactive are those of the source.

How the values were obtained:
Test in all cases: NCI-60 one-dose screen, 48 h (100 = growth as untreated, 0 = no growth, -100 = all killed)
Settings in all cases: 10 µM unless noted
NCI-H23 lung = test system: NCI-H23 lung
NCI-H226 lung = test system: NCI-H226 lung
NCI-H322M lung = test system: NCI-H322M lung
HOP-62 NSCLC = test system: HOP-62 NSCLC
NCI-H460 lung = test system: NCI-H460 lung
HOP-92 NSCLC = test system: HOP-92 NSCLC
NCI-H522 lung = test system: NCI-H522 lung
A549/ATCC NSCLC = test system: A549/ATCC NSCLC
786-0 renal = test system: 786-0 renal
COLO 205 colon = test system: COLO 205 colon

Measured: growth

Clc1ccc2nc(-c3ccc(-c4ccc(/C=N/NC5=NCCN5)cc4)s3)cn2c1
inactive: NCI-H23 lung 106% | NCI-H226 lung 94.9% | NCI-H322M lung 98.3% | HOP-62 NSCLC 98.6% | NCI-H460 lung 100% | HOP-92 NSCLC 76.5% | NCI-H522 lung 106% | A549/ATCC NSCLC 99.9% | 786-0 renal 95.5% | COLO 205 colon 107%

CC1(C)CC[C@]2(C(=O)O)CC[C@]3(C)C(=CC[C@@H]4[C@@]5(C)C/C(=C/c6cccnc6)[C@H](O)C(C)(C)[C@@H]5CC[C@]43C)[C@@H]2C1
active: NCI-H23 lung 6.1% [100 µM] | NCI-H226 lung -23% [100 µM] | NCI-H322M lung -17% [100 µM] | HOP-62 NSCLC -2.51% [100 µM] | NCI-H460 lung -16.7% [100 µM] | HOP-92 NSCLC -21.8% [100 µM] | NCI-H522 lung -8.98% [100 µM] | A549/ATCC NSCLC 5.82% [100 µM] | 786-0 renal 5.39% [100 µM] | COLO 205 colon -73% [100 µM]

COc1ccc(-c2c(C)nn3c(NCCN4CCOCC4)cc(C)nc23)cc1OC
inactive: NCI-H23 lung 102% | NCI-H226 lung 94.2% | NCI-H322M lung 102% | HOP-62 NSCLC 95% | NCI-H460 lung 103% | HOP-92 NSCLC 108% | NCI-H522 lung 106% | A549/ATCC NSCLC 96.6% | 786-0 renal 94.7% | COLO 205 colon 111%

Cn1cc(-c2noc(C(=O)c3cn(C)c4ncc(Br)cc34)n2)c2ccccc21
inactive: NCI-H23 lung 97.7% | NCI-H226 lung 99.3% | NCI-H322M lung 91% | HOP-62 NSCLC 102% | NCI-H460 lung 99.8% | HOP-92 NSCLC 37.6% | NCI-H522 lung 91.6% | A549/ATCC NSCLC 99.3% | 786-0 renal 91.3% | COLO 205 colon 107%

CCN(CCO)CCC(=O)c1ccc([N+](=O)[O-])cc1
inactive: NCI-H23 lung 102% | NCI-H226 lung 99.5% | NCI-H322M lung 101% | HOP-62 NSCLC 109% | NCI-H460 lung 111% | HOP-92 NSCLC 92.9% | NCI-H522 lung 100% | A549/ATCC NSCLC 103% | 786-0 renal 103% | COLO 205 colon 116%

CC1(C)C(=O)/C(=C\c2cccnc2)C[C@]2(C)[C@H]3CC[C@@H]4[C@H]5[C@H](C(=O)/C=C/c6cccnc6)CC[C@]5(C(=O)O)CC[C@@]4(C)[C@]3(C)CC[C@@H]12
active: NCI-H23 lung -60.4% [100 µM] | NCI-H226 lung -37.4% [100 µM] | NCI-H322M lung -97.2% [100 µM] | HOP-62 NSCLC -66.8% [100 µM] | NCI-H460 lung -43.9% [100 µM] | HOP-92 NSCLC -63.5% [100 µM] | NCI-H522 lung -71.6% [100 µM] | A549/ATCC NSCLC -13.6% [100 µM] | 786-0 renal -39.5% [100 µM] | COLO 205 colon -55.9% [100 µM]

O=C1Nc2ccccc2/C1=C/C(=O)c1ccc(N2CCOCC2)cc1
inactive: NCI-H23 lung 87.4% | NCI-H226 lung 100% | NCI-H322M lung 104% | HOP-62 NSCLC 100% | NCI-H460 lung 101% | HOP-92 NSCLC 71.9% | NCI-H522 lung 35.7% | A549/ATCC NSCLC 96% | 786-0 renal 94.1% | COLO 205 colon 101%

CSc1nc(N)c(N=Nc2ccc(S(=O)(=O)Nc3nnc(C)s3)cc2)c(=O)[nH]1
inactive: NCI-H23 lung 107% | NCI-H226 lung 100% | NCI-H322M lung 109% | HOP-62 NSCLC 104% | NCI-H460 lung 106% | HOP-92 NSCLC 108% | NCI-H522 lung 103% | A549/ATCC NSCLC 115% | 786-0 renal 114% | COLO 205 colon 96.3%

O=C(N=c1n(-c2ccccc2)nc2n1CCN2C1=NCCN1C(=O)c1ccc(Cl)cc1)c1ccc(Cl)cc1
inactive: NCI-H23 lung 75.9% | NCI-H226 lung 93.2% | NCI-H322M lung 86.9% | HOP-62 NSCLC 93.5% | NCI-H460 lung 60.6% | HOP-92 NSCLC 120% | NCI-H522 lung 64.2% | A549/ATCC NSCLC 65.4% | 786-0 renal 83.1% | COLO 205 colon 75.1%

Nc1ccc2c(c1)Cc1cc(NC(=O)C(F)(F)F)ccc1-2
inactive: NCI-H23 lung 95.9% | NCI-H226 lung 93.6% | NCI-H322M lung 95.5% | HOP-62 NSCLC 105% | NCI-H460 lung 97.8% | HOP-92 NSCLC 101% | NCI-H522 lung 90.3% | A549/ATCC NSCLC 93.6% | 786-0 renal 108% | COLO 205 colon 109%

CCn1cc(-c2cc(-c3ccc(Cl)cc3)nc(N)n2)c(-c2ccc(Br)cc2)n1
inactive: NCI-H23 lung 79.4% | NCI-H226 lung 86.1% | NCI-H322M lung 92.6% | HOP-62 NSCLC 74.7% | NCI-H460 lung 95.4% | HOP-92 NSCLC 74.2% | NCI-H522 lung 48.7% | A549/ATCC NSCLC 64.7% | 786-0 renal 89.4% | COLO 205 colon 85.7%

O=S(=O)(c1ccc(N/N=C\c2ccccc2Cl)cc1)c1ccc(N/N=C/c2ccccc2Cl)cc1
inactive: NCI-H23 lung 86.8% | NCI-H226 lung 74.9% | NCI-H322M lung 94.2% | HOP-62 NSCLC 88% | NCI-H460 lung 71.2% | HOP-92 NSCLC 31.2% | NCI-H522 lung 84.8% | A549/ATCC NSCLC 85.2% | 786-0 renal 98.4% | COLO 205 colon 97.1%

O=C(CCCCCCSc1nc(-c2ccc(Cl)cc2)cc(-c2ccc(Cl)cc2)n1)NO
inactive: NCI-H23 lung 24.2% | NCI-H226 lung 26.7% | NCI-H322M lung 38.4% | HOP-62 NSCLC 15.9% | NCI-H460 lung 14.9% | HOP-92 NSCLC 44.8% | NCI-H522 lung 17.1% | 786-0 renal 30.8% | COLO 205 colon 48.4%
active: A549/ATCC NSCLC 7.16%

CC1(C)CC(=O)c2c(ccc(C(=O)C[C@@H](N)CO)c2N)O1
active: NCI-H322M lung 5.96% | HOP-62 NSCLC 2.01% | NCI-H460 lung 4.1%
inactive: NCI-H23 lung 45.9% | NCI-H226 lung 27.5% | HOP-92 NSCLC 82.7% | NCI-H522 lung 20.1% | A549/ATCC NSCLC 15.3% | 786-0 renal 66.7% | COLO 205 colon 17.9%

C=C(C)[C@@H]1CC[C@]2(C(=O)OC)CC[C@]3(C)[C@H](CC[C@@H]4[C@@]5(C)CC/C(=N\OCCC(=NCCC#N)NOCCC#N)C(C)(C)[C@@H]5CC[C@]43C)[C@@H]12
inactive: NCI-H23 lung 21.8% [100 µM] | NCI-H322M lung 46.1% [100 µM] | HOP-62 NSCLC 32.5% [100 µM] | NCI-H522 lung 13.4% [100 µM] | A549/ATCC NSCLC 15.8% [100 µM] | COLO 205 colon 17.6% [100 µM]
active: NCI-H226 lung 2.42% [100 µM] | NCI-H460 lung 4.22% [100 µM] | HOP-92 NSCLC -15% [100 µM] | 786-0 renal -11.5% [100 µM]

O=c1[nH]c2cc(Cl)c(Cl)cc2n2cc3ncccc3c12
inactive: NCI-H23 lung 90.6% | NCI-H226 lung 89.2% | NCI-H322M lung 97.9% | HOP-62 NSCLC 80.6% | NCI-H460 lung 62.8% | HOP-92 NSCLC 87.3% | NCI-H522 lung 43.8% | A549/ATCC NSCLC 91.2% | 786-0 renal 92.2% | COLO 205 colon 90.4%

O=C1COCCN1c1ccc(NCc2cn(Cc3cccc4ccccc34)c3ccccc23)cc1
active: NCI-H226 lung 5.06%
inactive: NCI-H23 lung 84% | NCI-H322M lung 91.5% | HOP-62 NSCLC 84.3% | NCI-H460 lung 64.4% | HOP-92 NSCLC 72.6% | NCI-H522 lung 86.3% | A549/ATCC NSCLC 87.7% | 786-0 renal 98.8% | COLO 205 colon 93.6%

C=CC1=C(C)C2=NC1=CC1=NC(=CC3=C(C)C4=C(O)C(C(=O)O)C(=C5NC(=C2)C(C)C5CCC(=O)O)C4=N3)C(CC)=C1C (stereo not given)
inactive: NCI-H23 lung 107% | NCI-H226 lung 97.5% | NCI-H322M lung 112% | HOP-62 NSCLC 121% | NCI-H460 lung 107% | HOP-92 NSCLC 108% | NCI-H522 lung 116% | A549/ATCC NSCLC 94.6% | 786-0 renal 113% | COLO 205 colon 114%

CCCCCCSc1ncnc2nc[nH]c12
inactive: NCI-H23 lung 92.4% | NCI-H226 lung 85.5% | NCI-H322M lung 99.9% | HOP-62 NSCLC 95.6% | NCI-H460 lung 94.5% | HOP-92 NSCLC 68.3% | NCI-H522 lung 86.3% | A549/ATCC NSCLC 96.1% | 786-0 renal 89.7% | COLO 205 colon 95.2%

CCN(CC)CCCC(C)Nc1c2ccc(C)cc2nc2ccc(OC)cc12 (stereo not given)
inactive: NCI-H23 lung 41.8% | NCI-H226 lung 42.4% | NCI-H322M lung 10.9% | HOP-62 NSCLC 45% | HOP-92 NSCLC 40.8% | NCI-H522 lung 51.1% | A549/ATCC NSCLC 14.7% | 786-0 renal 33%
active: NCI-H460 lung -44.3% | COLO 205 colon -40.4%

COc1cc2c(c(Br)c1N)-c1cc(Br)c(N)cc1C2=O
inactive: NCI-H23 lung 49.9% | NCI-H322M lung 71.2% | HOP-62 NSCLC 60.8% | NCI-H460 lung 45.7% | HOP-92 NSCLC 54.9% | NCI-H522 lung 70.5% | A549/ATCC NSCLC 83.5% | 786-0 renal 58.8% | COLO 205 colon 79.3%
active: NCI-H226 lung -24.1%

CC1(C)[C@@H](NOCCCN)CC[C@]2(C)[C@H]3C(=O)C=C4[C@@H]5C[C@](C)(C(=O)O)CC[C@]5(C)CC[C@@]4(C)[C@]3(C)CC[C@@H]12
active: NCI-H23 lung -39.4% [100 µM] | NCI-H226 lung -44.8% [100 µM] | NCI-H322M lung -94.4% [100 µM] | HOP-62 NSCLC -84.4% [100 µM] | NCI-H460 lung -67.2% [100 µM] | HOP-92 NSCLC -71.8% [100 µM] | NCI-H522 lung -57.7% [100 µM] | A549/ATCC NSCLC -27.4% [100 µM] | 786-0 renal -78.6% [100 µM] | COLO 205 colon -68.2% [100 µM]
